High-throughput results as filed in PubChem.
D2 PAM-1: positively modulates the human D2 dopamine receptor allosterically. HEK293 T-REx D2, calcium flux, EC20 dopamine potentiation. hit rate 0.34% among 340,000. potentiation, % at 10 µM. AID 485347. P14416;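 active = potentiation over 3 SD above the plate norm, cut at about 30% in these data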; also: 0% is about no effect
Target sequence (P14416 whole entry, looked up): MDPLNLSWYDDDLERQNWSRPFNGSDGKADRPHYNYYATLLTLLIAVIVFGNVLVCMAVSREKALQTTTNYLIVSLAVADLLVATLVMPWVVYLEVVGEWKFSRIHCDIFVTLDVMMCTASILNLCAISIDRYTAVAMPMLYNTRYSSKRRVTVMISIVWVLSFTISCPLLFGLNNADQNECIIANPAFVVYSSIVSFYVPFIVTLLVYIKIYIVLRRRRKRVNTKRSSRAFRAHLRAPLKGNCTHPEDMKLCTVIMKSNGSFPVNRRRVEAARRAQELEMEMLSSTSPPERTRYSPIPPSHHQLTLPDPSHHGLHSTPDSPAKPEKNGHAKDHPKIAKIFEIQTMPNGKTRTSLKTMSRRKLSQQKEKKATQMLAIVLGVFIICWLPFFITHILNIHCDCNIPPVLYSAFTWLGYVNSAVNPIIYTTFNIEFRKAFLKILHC
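Potentiation of an EC20 dopamine calcium response is measured in a force-coupled, tetracycline-inducible Hek293 Trex D2 line. Compound-only kinetic reads over 180 s flag agonists before dopamine addition.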
D2 PAM-2: potentiates the human D2 dopamine receptor allosterically; DiscoveRx D2 beta-arrestin cells, luminescence, 90 min; 100% = 57 uM dopamine signal; potentiation, % (concentration not given with the values); hit rate 0.23% among 360,000; in the data active = potentiation above about 50%
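PathHunter beta-arrestin assay in DiscoveRx D2 cells. Compounds were added with an EC20 of dopamine (50 nM final) for 90 min at 37 deg C. Luminescence was read 1 h after detection reagent, with 57 uM dopamine as the EC100 control.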
D2 antag: D2 dopamine receptor (human) antagonism. hit rate 2% among 340,000. AID 485344. HEK293 TREx D2 cells, calcium flux, dopamine EC80. inhibition, % at 10 µM; in the data active = inhibition above about 30%; inactive = below that, where a call was filed; also: 0% is about no effect
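Overnight-induced (tetracycline, 30 C) HEK293 T-REx cells carrying force-coupled D2 receive a no-wash calcium dye, then compound, then EC80 dopamine at 180 s; signals are read kinetically throughout.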
D2 ag-1: agonists of human D2 dopamine receptor (beta-arrestin). activation, % (no concentration beside the values). P14416. hit rate 0.084% among 360,000. DiscoveRx PathHunter D2 beta-arrestin, luminescence, 90 min; 100% = 57 uM dopamine signal; in the data active = activation above about 40%
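Agonist mode: compounds alone added to overnight-plated D2 PathHunter cells for 90 min at 37 C, with 57 uM final dopamine (EC100) defining full response. Beta-arrestin recruitment detected by chemiluminescent reagent, read after 1 h at ambient temperature.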
D2 ag-2: D2 dopamine receptor (human) agonism. P14416. HEK293 T-REx D2 cells, calcium flux agonist mode. activation, % at 2 µM. hit rate 0.53% among 340,000. AID 485358;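 active = activation over 3 SD above normal in the single-dose calcium agonist read, cut at about 30% in these data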; also: 0% is about no effect
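Tetracycline-induced HEK293 Trex cells with D2 receptor force-coupled to calcium signaling, plated overnight at 30 C and loaded with no-wash calcium dye. Calcium flux read kinetically for 180 s after compound addition; responses flag agonists.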
Active calls of the source: *. Sampled rows, rich in hits. Any-hit rate of the full collection: about 2.4%.

For O=C(CN1CCN(c2ccccn2)CC1)Nc1nc2ccccc2s1 the results were D2 PAM-1 10, D2 PAM-2 6, D2 antag -8, D2 ag-1 6 and D2 ag-2 0.
For Cc1ccc(CN2CCN(CC3CC4C=CC3C4)CC2)cc1 (stereo unspecified) the results were D2 PAM-1 -26, D2 PAM-2 -32, D2 antag 65*, D2 ag-1 -2 and D2 ag-2 0.
Cc1[nH]c(=O)c(C#N)c(C)c1Br was read as D2 PAM-1 41*, D2 PAM-2 11 and D2 ag-1 -2.
Screening COC(=O)C1=C(C)Nc2nnnn2C1c1cccnc1 (stereo unspecified) returned D2 PAM-2 -3 and D2 ag-1 -2.
For Cc1nc2ccc(NC(=O)c3ccc([N+](=O)[O-])cc3[N+](=O)[O-])cc2s1 the results were D2 PAM-1 -9, D2 PAM-2 52*, D2 antag -3, D2 ag-1 inconclusive and D2 ag-2 0.
For CN(Cc1ccccc1)C(=O)c1ccccc1NC(=O)c1ccco1 the results were D2 PAM-1 -9, D2 PAM-2 8, D2 antag 31*, D2 ag-1 1 and D2 ag-2 0.
`Cc1cc(-c2cc(C(=O)Nc3ccccc3)on2)nc(NCC2CC2)n1` gave D2 PAM-2 -4 and D2 ag-1 2.
Screening CC(C)OC(=O)c1ccc(N2CCN(c3ccc(F)cc3)CC2)nc1 returned D2 PAM-1 -1, D2 PAM-2 -5, D2 antag -7, D2 ag-1 5 and D2 ag-2 -1.
`O=C(c1ccco1)[C@@H]1[C@@H]2C(=O)N(c3ccc(F)cc3)C(=O)[C@@H]2[C@H]2C=Cc3ccccc3N21` gave D2 PAM-1 12, D2 PAM-2 -1, D2 antag 43*, D2 ag-1 -1 and D2 ag-2 1.
Screening Cc1cc(C)c(OCC(=O)N(Cc2ccco2)Cc2ccco2)c(C)c1 returned D2 PAM-1 5 and D2 ag-2 2.
`CCC(=O)N(Cc1ccco1)Cc1cc2cccc(C)c2n2nnnc12` gave D2 PAM-1 -3, D2 PAM-2 -8, D2 antag 34*, D2 ag-1 7 and D2 ag-2 1.
`O=C(/C=C/c1ccccc1)Nc1nc(-c2cccs2)ns1` gave D2 ag-2 1.
Screening Cc1ccc(NC(=O)C2CCCN(S(=O)(=O)c3c(C)noc3/C=C/N(C)C)C2)c(C)c1 (stereo unspecified) returned D2 PAM-1 -3, D2 PAM-2 -17, D2 antag 17, D2 ag-1 -1 and D2 ag-2 0.
For COc1ccc(NC(=O)c2oc3ccccc3c2NC(=O)C2CCCCC2)c(OC)c1 the results were D2 PAM-1 1 and D2 ag-2 1.
Cc1cc(C)c(-c2cc(C(F)(F)F)no2)c(=O)[nH]1 was read as D2 PAM-1 -10, D2 PAM-2 1, D2 antag 32*, D2 ag-1 3 and D2 ag-2 2.
`COc1cc(NC(=O)Cn2c(=O)n(C(C)C)c(=O)c3oc4ccccc4c32)cc(OC)c1` gave D2 PAM-1 2 and D2 ag-2 0.
`COc1ccc(S(=O)(=O)N(CC(=O)NC(C)c2ccccc2)c2ccc(C)cc2)cc1OC` (stereo unspecified) gave D2 PAM-1 -3 and D2 ag-2 -1.
Screening CCOC(=O)c1[nH]c2ccc(OCC)cc2c1NC(=O)CN1CCN(c2ccccn2)CC1 returned D2 PAM-1 -5, D2 PAM-2 15, D2 antag 36*, D2 ag-1 -3 and D2 ag-2 1.
Screening Cc1ccc(Nc2cc(-c3ccccc3)nc3ncnn23)cc1 returned D2 PAM-1 -1, D2 PAM-2 -8, D2 antag 33*, D2 ag-1 -3 and D2 ag-2 0.
For CS(=O)(=O)N1N=C(c2cccs2)CC1c1ccccc1 (stereo unspecified) the results were D2 PAM-1 0, D2 PAM-2 -10, D2 antag 32*, D2 ag-1 -3 and D2 ag-2 0.
